In PubChem BioAssay one finds composite z-score and z-score data, which are given here for four compounds.

Test [1] deals with Wnt5a (protein binding on small-molecule microarray). As to the kind of experiment: Wnt5a binders on small-molecule microarray, primary screen, biophysical, 635/667 nm fluorescence (AID 1142).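 Also: fluorescence read at 667 nm with signal to noise per printed feature.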 Particulars: 635 nm fluorescence, higher = more signal.
Test [2] can be described thus: cell viability in Huh7 cells, primary screen, cytotoxicity control for HCV replication inhibitor project, CellTiter-Glo luminescence, basal, 48 h (AID 1143).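 Also: Huh7 hepatoma cells carrying a hepatitis C replication reporter with no stimulus; test concentration not given here.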 Conditions: Huh7 HCV replicon, higher = more signal, called active from +8 up or from −8 down.
The nature of test [3]: CREB reporter modulators without forskolin, primary screen, cell-based, PC12, CRE-LacZ reporter, unstimulated (AID 1145). Particulars: no forskolin, luminescence, 4.5 h, higher = more signal, called active from +8 up or from −8 down.
Test [4] is described as follows: CREB reporter modulators under forskolin, primary screen, cell-based, PC12, CRE-LacZ reporter, forskolin-stimulated (AID 1146).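 Also: PC12 cells with 6xCRE LacZ reporter stimulated by forskolin 10 µM; beta-galactosidase reporter signal reflecting CREB driven transcription.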 Conditions: luminescence, 4.5 h, higher = more signal, called active from +8 up or from −8 down.
Test [5] addresses Streptavidin (Streptomyces avidinii) (UniProt P22629). Description: streptavidin binders on small-molecule microarray, primary screen, artefact control for SMM compound annotation, biophysical, 635/667 nm fluorescence (AID 1147).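 Also: signal reflects streptavidin binding to arrayed compounds as a control protein.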 Conditions: streptavidin binding, higher = more signal.
Test [6] can be described thus: small-molecule binders of probe aInhba, primary screen, biochemical, small-molecule microarray, 635/667 nm fluorescence (AID 1148).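 Also: score merges 667nm spot fluorescence with signal-to-noise for antibody binding to printed compounds.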 Conditions: higher = more signal.
The target in test [7] is Torsin-1A (Homo sapiens) (UniProt O14656). As to the kind of experiment: torsin A binders from cell lysate, primary screen, small-molecule microarray, wild-type, 635/667 nm (AID 1149). Conditions: COS7 hTOR1A-WT lysate, 635 nm fluorescence, higher = more signal.
Sequence of Torsin-1A (Homo sapiens) (O14656 whole entry, looked up): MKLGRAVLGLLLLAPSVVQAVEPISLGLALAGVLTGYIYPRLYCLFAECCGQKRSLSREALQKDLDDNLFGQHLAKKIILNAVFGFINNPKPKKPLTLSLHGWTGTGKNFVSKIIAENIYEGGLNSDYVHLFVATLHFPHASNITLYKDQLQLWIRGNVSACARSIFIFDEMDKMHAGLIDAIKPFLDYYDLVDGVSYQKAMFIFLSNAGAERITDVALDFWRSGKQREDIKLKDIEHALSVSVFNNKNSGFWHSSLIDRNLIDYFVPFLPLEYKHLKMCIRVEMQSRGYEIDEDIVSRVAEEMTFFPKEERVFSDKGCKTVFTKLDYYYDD
For test [8] the target is unchanged. Description: small-molecule binders of mutant TOR1A in lysate, primary screen, cell lysate, small-molecule microarray, COS7 lysate, 635/667 nm fluorescence (AID 1150).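 Also: score pools 667 nm emission and signal to noise measuring lysate protein binding.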 Conditions: COS7 hTOR1A mutant lysate, 635 nm fluorescence, higher = more signal.
The subject of test [9] is Sonic hedgehog protein (Shh). As to the kind of experiment: small-molecule binders of Shh protein, primary screen, biochemical, small-molecule microarray, 635/667 nm fluorescence (AID 1151).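 Also: Shh protein binding to compounds spotted on small-molecule microarray slides; score combines spot fluorescence intensity with signal-to-noise across triplicate slides.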 Conditions: small-molecule microarray binding, 635 nm fluorescence; higher = more signal.
The nature of test [10]: E. coli DRC41 culture turbidity changes, primary screen, E. coli filamentation inducer project, strain DRC41, OD650, 48 h (AID 1152).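 Also: E. coli MC1000 strain DRC41 lacking acrAB efflux pump and sulA.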 Particulars: E. coli DRC41 (acrAB sulA), higher = more signal, called active from +8 up or from −8 down.
Test [11] is described as follows: small-molecule binders of probe aLefty1, primary screen, biochemical, small-molecule microarray, 635/667 nm fluorescence (AID 1153).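 Also: score merges spot fluorescence with signal-to-noise ratio from the scanned slide images.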 Particulars: higher = more signal.
A short description of test [12]: PSAC antagonists in infected red cells, primary screen, cell-based, P. falciparum Indochina, OD700, 1 h (AID 1154). Particulars: P. falciparum Indochina infected RBC osmotic lysis, higher = more signal, called active from +8 up or from −8 down.
A short description of test [13]: PSAC antagonists in infected red cells, primary screen, cell-based, P. falciparum Indochina, OD700, 2 h (AID 1155).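 Also: lysis reports solute entry through the parasite surface anion channel PSAC; channel blockers reduce lysis of infected cells.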 Particulars: P. falciparum Indochina infected erythrocytes, osmotic lysis OD700; higher = more signal, called active from +8 up or from −8 down.
Test [14] can be described thus: osmotic lysis modulators in infected erythrocytes, primary screen, PSAC antagonist project, cell-based, P. falciparum Indochina, OD700, 3 h (AID 1156). Conditions: higher = more signal, called active from +8 up or from −8 down.
Test [15] in a line: PSAC antagonists in infected red cells, primary screen, cell-based, P. falciparum Indochina, OD700, 18 h (AID 1157). Particulars: P. falciparum Indochina infected erythrocytes, osmotic lysis OD700, 18 h; higher = more signal, called active from +8 up or from −8 down.
The nature of test [16]: modulators of S6 phosphorylation in cells, primary screen, cell-based, A549, cytoblot, luminescence, serum-stimulated (AID 1158).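 Also: serum-stimulated A549 lung adenocarcinoma cells; signal is phosphorylated S6 detected by cytoblot immunostaining with HRP secondary.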 Particulars: A549 phospho-S6 cytoblot, 5 h, higher = more signal.
In test [17] the target is NADPH oxidase 2 (Homo sapiens) (UniProt P04839). Description: NOX2-dependent H2O2 signal modulators, primary screen, NOX inhibitor project, cell-based, HEK293-NOX2, PMA-stimulated, Amplex Red fluorescence (AID 1159). Also: test concentration not given here. Particulars: 45 min, higher = more signal, called active from +8 up or from −8 down.
Sequence of NADPH oxidase 2 (Homo sapiens) (P04839 whole entry, looked up): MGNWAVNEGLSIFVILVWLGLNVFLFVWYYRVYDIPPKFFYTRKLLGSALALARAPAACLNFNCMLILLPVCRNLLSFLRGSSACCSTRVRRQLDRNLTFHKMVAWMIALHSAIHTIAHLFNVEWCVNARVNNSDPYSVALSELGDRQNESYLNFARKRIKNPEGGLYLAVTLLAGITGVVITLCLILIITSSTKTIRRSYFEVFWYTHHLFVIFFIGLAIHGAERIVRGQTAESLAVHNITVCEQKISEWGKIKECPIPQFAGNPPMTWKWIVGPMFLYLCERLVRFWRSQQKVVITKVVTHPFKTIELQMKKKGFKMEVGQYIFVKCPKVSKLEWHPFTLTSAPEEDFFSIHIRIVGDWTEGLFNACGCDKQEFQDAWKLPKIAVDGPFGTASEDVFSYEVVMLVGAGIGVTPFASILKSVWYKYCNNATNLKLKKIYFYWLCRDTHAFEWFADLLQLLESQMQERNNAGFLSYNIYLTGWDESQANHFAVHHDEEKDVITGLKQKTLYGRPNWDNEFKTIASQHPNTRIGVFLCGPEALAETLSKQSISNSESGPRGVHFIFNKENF
The target of test [18] is NADPH oxidase 4 (Homo sapiens) (UniProt Q9NPH5). As to the kind of experiment: NOX4-dependent H2O2 signal modulators, primary screen, NOX inhibitor project, cell-based, HEK293-NOX4, tetracycline-induced, Amplex Red fluorescence (AID 1160). Conditions: 45 min, higher = more signal, called active from +8 up or from −8 down.
Sequence of NADPH oxidase 4 (Homo sapiens) (Q9NPH5 whole entry, looked up): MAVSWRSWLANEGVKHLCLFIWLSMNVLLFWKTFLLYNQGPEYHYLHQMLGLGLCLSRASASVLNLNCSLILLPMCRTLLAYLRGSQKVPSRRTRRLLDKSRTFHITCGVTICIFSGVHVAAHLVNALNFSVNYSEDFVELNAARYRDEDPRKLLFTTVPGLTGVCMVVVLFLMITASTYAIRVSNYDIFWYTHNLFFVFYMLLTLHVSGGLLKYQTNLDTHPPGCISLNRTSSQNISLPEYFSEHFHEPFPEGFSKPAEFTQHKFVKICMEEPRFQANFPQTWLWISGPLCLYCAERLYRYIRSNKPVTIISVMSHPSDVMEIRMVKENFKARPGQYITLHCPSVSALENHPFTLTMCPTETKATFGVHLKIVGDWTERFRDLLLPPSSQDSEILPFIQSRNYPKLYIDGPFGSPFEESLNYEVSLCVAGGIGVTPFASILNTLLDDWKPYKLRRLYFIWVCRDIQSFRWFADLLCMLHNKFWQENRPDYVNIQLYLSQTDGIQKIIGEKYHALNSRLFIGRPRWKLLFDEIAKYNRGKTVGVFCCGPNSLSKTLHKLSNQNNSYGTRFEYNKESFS
Test [19] deals with NADPH oxidase 5 (Homo sapiens) (UniProt Q96PH1). Description: NOX5-dependent H2O2 signal modulators, primary screen, NOX inhibitor project, cell-based, HEK293-NOX5, Amplex Red fluorescence (AID 1161). Conditions: HEK293-NOX5, ionomycin, 45 min, higher = more signal.
Sequence of NADPH oxidase 5 (Homo sapiens) (Q96PH1 whole entry, looked up): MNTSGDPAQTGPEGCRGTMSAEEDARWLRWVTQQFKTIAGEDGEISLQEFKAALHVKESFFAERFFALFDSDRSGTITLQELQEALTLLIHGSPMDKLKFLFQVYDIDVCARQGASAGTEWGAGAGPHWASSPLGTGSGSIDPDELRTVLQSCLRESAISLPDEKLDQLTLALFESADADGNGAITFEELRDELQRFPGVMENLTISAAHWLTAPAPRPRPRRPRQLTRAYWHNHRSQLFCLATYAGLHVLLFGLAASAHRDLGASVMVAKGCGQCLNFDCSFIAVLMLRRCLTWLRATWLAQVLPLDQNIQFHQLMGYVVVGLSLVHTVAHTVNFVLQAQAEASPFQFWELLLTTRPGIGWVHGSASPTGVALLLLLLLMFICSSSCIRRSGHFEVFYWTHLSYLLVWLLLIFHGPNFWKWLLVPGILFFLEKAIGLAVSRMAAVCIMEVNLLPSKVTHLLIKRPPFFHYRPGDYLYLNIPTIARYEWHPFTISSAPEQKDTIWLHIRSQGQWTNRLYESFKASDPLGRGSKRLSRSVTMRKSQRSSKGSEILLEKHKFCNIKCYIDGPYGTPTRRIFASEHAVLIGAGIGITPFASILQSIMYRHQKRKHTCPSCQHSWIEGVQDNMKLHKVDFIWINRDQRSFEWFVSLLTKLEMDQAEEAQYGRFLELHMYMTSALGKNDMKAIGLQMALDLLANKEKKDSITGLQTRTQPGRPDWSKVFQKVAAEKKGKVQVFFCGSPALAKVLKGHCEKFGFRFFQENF
Test [20] is described as follows: A549 cell viability effects, profiling panel, calcein-AM fluorescence, 48 h, basal (AID 1162). Also: test concentration not given here. Conditions: higher = more signal.

The source made the active and inactive calls.

Sequence of Streptavidin (Streptomyces avidinii) (P22629 whole entry, looked up): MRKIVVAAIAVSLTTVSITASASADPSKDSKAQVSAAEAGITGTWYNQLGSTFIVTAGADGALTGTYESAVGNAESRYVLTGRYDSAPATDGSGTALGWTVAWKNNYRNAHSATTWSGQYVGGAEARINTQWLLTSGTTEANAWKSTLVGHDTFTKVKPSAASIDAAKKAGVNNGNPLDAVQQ

As for `CCCC[C@@H](O)C1=C(C)C[C@H]2C(=O)N(C)C(=O)[C@H]2[C@H]1CO`, the composite z-score in test [1] was -0.0163; in test [5], -0.242; in [6] it was -0.0736; in test [7] it was 0.0651; in test [8] it was -0.0216; in test [9], 1.18. The same compound registered a composite z-score in test [11] of -0.239. The z-score was -1.36 (inactive) in test [2]; 0.0423 (inactive) in test [3]; -2.14 (inactive) in [4]; 3.62 (inactive) in [10]; 3.54 (inactive) in test [12]; -0.526 (inactive) in test [13]. For the same compound, the z-score was -0.224 (inactive) in test [14]; -1.56 (inactive) in [15]; 0.8 in test [16]; -1.32 (inactive) in [17]; 0.914 (inactive) in test [18]; 0.794 in test [19]. For the same compound, the z-score in [20] was 2.36.
As for `CC(C)[Si](C#C[Si](C(C)C)(C(C)C)C(C)C)(O[C@H](C)c1cn([C@H](C)c2ccccc2)nn1)C(C)C`, the composite z-score was 0.0985 in test [1]; 0.434 in test [5]; -0.0209 in test [6]; 0.144 in test [7]; 0.477 in [8]; 1.14 in [9]. In addition, in [11], the composite z-score worked out at 0.241. Moreover, the z-score in [2] was -1.48 (inactive); in test [3], -0.332 (inactive); in [4], -1.59 (inactive); in test [10], 2.49 (inactive); in test [12] it was 0.792 (inactive); in test [13], -0.533 (inactive). In addition, the z-score is -0.926 (inactive) in [14]; -1.01 (inactive) in test [15]; 0.728 in test [16]; 0.586 (inactive) in [17]; 0.587 (inactive) in test [18]; 0.265 in test [19]. In addition, in [20], the z-score is 2.27.
With `COc1ccc([Si](C)(C)[C@@H]2[C@@H](CCn3cc([C@H](O)c4ccccc4)nn3)O[C@]3(C(=O)N(C)c4c(Br)cc(C)cc43)[C@H]2C)cc1`, the composite z-score is 0.17 in [1]; -0.541 in [5]; 0.0659 in [6]; 0.722 in [7]; -0.0682 in test [8]; 0.658 in test [9]. Moreover, in test [11], the composite z-score was -0.279. In addition, the z-score in test [2] was -6.27 (inactive); in [3] it was 8.24 (active); in [4], -1.37 (inactive); in test [10], 3.5 (inactive); in test [12] it was 26.4 (active); in test [13], 15.1 (active). For the same compound, the z-score was 0.547 (inactive) in test [14]; 0.083 (inactive) in test [15]; 2.34 in test [16]; 1.04 (inactive) in test [17]; 0.593 (inactive) in test [18]; 0.231 in test [19]. The z-score in test [20] was -1.72.
As for `C=CC[C@]1(C(=O)N(C)C)N=C(c2ccc(OCCCO)cc2)O[C@H]1c1ccccc1CN=[N+]=[N-]`, the composite z-score in test [1] came out at 0.508; in test [5], 1.39; in test [6], 0.0388; in test [7] it was 0.581; in test [8], 1.1; in test [9], 0.0463. The composite z-score in test [11] is -0.237. The z-score in test [2] is -1.79 (inactive); in test [3] it was 2.8 (inactive); in test [4], -1.16 (inactive); in test [10] it was 1.19 (inactive); in test [12], 11.8 (active); in [13] it was 1.47 (inactive). In addition, the z-score in test [14] was 2.63 (inactive); in test [15], 0.817 (inactive); in test [16], 0.434; in [17] it was 1.23 (inactive); in [18], 0.653 (inactive); in test [19], -1.25. Besides, the z-score in test [20] was 0.937.
